Assay results taken from PubChem BioAssay (NCATS).
Inconclusive results are not listed. Activity calls are given as the source filed them. Calls come from the whole dose curve; as a rule, active = well fitted inhibition curve with a large enough effect; inconclusive = small, poorly fitted or top-dose-only effect; inactive = no such curve, though single readings can be large or run the other way. Starred links: 1 amine or outer side, 2 acyl side, 3 side chain; linkers in the order of their positions; H or OH if unused. Positions of bridges follow the written chain, without caps; N, C: chain ends. Non-standard residues stand in square brackets, D forms with d. Residues, ends and D or L forms follow the SMILES beside them. Chains are numbered I, II in the order given. Actinocin(9to1) = Cc1c2oc3c(C)ccc(C(=O)[*:1])c3nc-2c(C(=O)[*:2])c(N)c1=O; NMeV = CN[CH](C(=O)O)C(C)C; Sar = CNCC(=O)O

Experiment: qHTS Screen of the MIPE 4.0 Collection Against Ewings Sarcoma (RDES) (AID 1259252); note: nearly all actives have a fitted effect of over 35% in size
Settings: RD-ES Ewing sarcoma viability, CellTiter-Glo, 48 h; series mostly up to 45.8 µM
Summary of the method: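 Cells plated in serum-containing RPMI (5% FBS) and treated with compound dilutions for 48 h. Readout luminescent viability; normalization relied on vehicle (no inhibition) and media-only columns (full inhibition).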
Potency is the fitted concentration of half-maximal effect.

Row | SMILES | Potency
1 | Cn1cc(C[C@@H](N)C(=O)O)c2ccccc21 | inactive
2 | Cc1cc(-c2nnc3n2CCCCC3)c(C)n1-c1ccccc1 | inactive
3 | O=[N+]([O-])c1cn2c(n1)OC[C@@H](OCc1ccc(OC(F)(F)F)cc1)C2 | 3.32 µM (active)
4 | N[C@H]1CN(c2c(F)cc3c(=O)c(C(=O)O)cn(C4C[C@@H]4F)c3c2Cl)CC12CC2 (some centres not stated) | inactive
5 | C[C@@H](Cc1cc2c(c(C(N)=O)c1)N(CCCO)CC2)NCCOc1ccccc1OCC(F)(F)F | inactive
6 | C[C@H]1COc2c(N3CCN(C)CC3)c(F)cc3c(=O)c(C(=O)O)cn1c23 | inactive
7 | CCNC(=O)c1cc2c(-c3cc(OCCN4CCCC4)c(Cl)cc3Cl)nc(N)nc2s1 | 1.18 µM (active)
8 | COC(=O)[C@H](CCCN=C(N)N)NS(=O)(=O)c1ccc(C)cc1 | inactive
9 | CCCNS(=O)(=O)Nc1ncnc(OCCOc2ncc(Br)cn2)c1-c1ccc(Br)cc1 | inactive
10 | Cn1cc(C=CC(=O)c2cccc(F)c2)cc1C=CC(=O)NO | 23.5 µM (active)
11 | CCN1CCN(C(=O)N[C@H](C(=O)N[C@@H]2C(=O)N3C(C(=O)O)=C(CSc4nnnn4C)CS[C@@H]23)c2ccc(O)cc2)C(=O)C1=O | inactive
12 | Cn1c(Nc2ccc(C(F)(F)F)cc2)nc2cc(Oc3ccnc(-c4ncc(C(F)(F)F)[nH]4)c3)ccc21 | 14.8 µM (active)
13 | CC(C)(O)[C@H]1CC[C@@](C)([C@H]2[C@@H](O)C[C@@]3(C)[C@@H]4C[C@H](O[C@@H]5O[C@H](CO)[C@@H](O)[C@H](O)[C@@H]5O)[C@H]5C(C)(C)[C@@H](O[C@@H]6OC[C@@H](O)[C@H](O)[C@@H]6O)CC[C@@]56C[C@@]46CC[C@]23C)O1 | 10.5 µM (active)
14 | CC(=O)O[C@H]1C[C@@H]2CC[C@H]3[C@H]4C[C@H]([N+]5(C)CCCCC5)[C@@H](OC(C)=O)[C@@]4(C)CC[C@@H]3[C@@]2(C)C[C@H]1[N+]1(C)CCCCC1 | 1.32 µM (active)
15 | O=C1c2c(O)cccc2[C@@H]([C@@H]2O[C@H](CO)[C@@H](O)[C@H](O)[C@H]2O)c2cc(CO)cc(O)c21 | inactive
16 | Nc1nc(=O)n([C@H]2C[C@H](O)[C@@H](CO)O2)cc1F | 0.0469 µM (active)

Row | SMILES | Potency
17 | O=C(O)CCCCC(CCSCc1ccccc1)SCc1ccccc1 (configuration not stated) | inactive
18 | OCCNC1CCCc2c1[nH]c1ccc(-c3ccccc3)cc21 (configuration not stated) | 26.4 µM (active)
19 | C=C1C(=O)O[C@H]2[C@@H]1CCC(C)=CCC[C@@]1(C)O[C@@H]21 | 20.9 µM (active)
20 | CCCNC(=O)[C@H]1O[C@H]1C(=O)N[C@H](C(=O)N1CCC[C@@H]1C(=O)OC)C(C)CC (some centres not stated) | 3.32 µM (active)
21 | CC(C)(O)Cn1c(NC(=O)c2ccc(-c3cn[nH]c3)s2)nc2cc(CN3CCOCC3)ccc21 | 1.66 µM (active)
22 | CC[C@H](CC[C@@H](C)[C@H]1CC[C@H]2[C@@H]3CC=C4C[C@@H](O)CC[C@]4(C)[C@@H]3CC[C@]12C)C(C)C | inactive
23 | Nc1ccc(C(=O)Nc2cccc(-c3nc(N4CCOCC4)c4oc5ncccc5c4n3)c2)cn1 | 18.7 µM (active)
24 | Cc1c2oc3c(C)ccc(C(=O)NC4C(=O)NC(C(C)C)C(=O)N5CCCC5C(=O)N(C)CC(=O)N(C)C(C(C)C)C(=O)OC4C)c3nc-2c(C(=O)NC2C(=O)NC(C(C)C)C(=O)N3CCCC3C(=O)N(C)CC(=O)N(C)C(C(C)C)C(=O)OC2C)c(N)c1=O (configuration not stated) (I: TVP[Sar][NMeV] / II: TVP[Sar][NMeV]; ester I:1-I:C, II:1-II:C; linker I:N-II:N via Actinocin(9to1); configuration not given here) | inactive
25 | CC(=CC(=O)Nc1ccccc1C(=O)O)c1ccc2ccccc2c1 | 4.18 µM (active)
26 | O=C1NCCc2[nH]c(-c3ccncc3)cc21 | 3.32 µM (active)
27 | Cc1noc(-c2ccc(CSCCC(=O)O)cc2)c1NC(=O)OC(C)c1ccccc1Cl (configuration not stated) | inactive
28 | CC[C@H]1OC(=O)[C@H](C)[C@@H](O[C@H]2C[C@@](C)(OC)[C@@H](O)[C@H](C)O2)[C@H](C)[C@@H](O[C@@H]2O[C@H](C)C[C@H](N(C)C)[C@@H]2O)[C@](C)(OC)C[C@@H](C)C(=O)[C@H](C)[C@@H](O)[C@]1(C)O | inactive
29 | CC(=O)SCC(Cc1ccccc1)C(=O)NCC(=O)OCc1ccccc1 (configuration not stated) | 0.59 µM (active)
30 | COc1cccc2c1C(=O)c1c(O)c3c(c(O)c1C2=O)C[C@@](O)(C(=O)CO)C[C@@H]3O[C@H]1C[C@H](N)[C@@H](O)[C@H](C)O1 | 0.264 µM (active)
31 | CC(C)Oc1ccc(C(=O)N[C@H](CNC(=O)CN(C)C)Cc2ccc(-c3cn4cccc([C@H](C)O)c4n3)cc2)cc1Cl | 0.235 µM (active)
32 | N#Cc1cc(NC(=O)Nc2nnc(-c3ccncc3)s2)ccc1-c1cn[nH]c1 | inactive
